# Results taken from a collection of fitness landscapes (doi:10.1016/j.celrep.2020.107928).
# Whole data set: some 81,000 sequences, median “one-hybrid fitness for binding NBS DNA” near -0.1, cut for the highest 2% near 0.36. This excerpt belongs to a sample that is enriched for the highest values.
# B1: Caulobacter ParB omega fusion; a variant is named by its letters at X, in order, B8GW30 (parent)
# chain: MESVVVGEPGMSEGRRGLGRGLSALLGEVDAAPAQAPGEQLGGSREAPIEILQRNPDQPRRTFREEDLEDLSNSIREKGVLQPILVRPSPDTAGEYQIVAGERAWRAAQRAGLKTVPIMVRELDDLAVLEIGIIENVQRADLNVLEEALSYKVLMEKFERTQENIAQTIGKSXSHVANXMRLLXLPDEVQSYLVSGELTAXHARAIAAAADPVALAKQIIEGGLSVRETEALARKAPNLSAGKSKGGRPPRVKDTDTQALESDLSSVLGLDVSIDHRGSTGTLTITYATLEQLDDLCNRLTRGI
# Variants of: B1
# Assay: one-hybrid fitness for binding NBS DNA (the Noc-binding site; scaled: cognate 1, non-cognate 0); higher = stronger binding
# Settings: with NBS DNA site
# Summary of the method: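 Fitness is the rescaled log change in variant-to-wild-type read ratio, measured by Illumina sequencing of plasmids before and after bacterial one-hybrid selection. The scale puts cognate at 1 and non-cognate at 0. Selection of Caulobacter ParB libraries, four specificity codons randomised, took place in E. coli USO with a HIS3 reporter, site 19 bp from the promoter, over 48 hours at 37°C on M9-minus-histidine with 0.1 mM IPTG and 5 mM 3-AT.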
row,Variant,one-hybrid fitness for binding NBS DNA
1,TSRY,≤ 0.2
2,RQHL,≤ 0.2
3,HCVL,≤ 0.2
4,SCSP,≤ 0.2
5,SVIR,≤ 0.2
6,DSRA,≤ 0.2
7,DIFG,≤ 0.2
8,WLHF,≤ 0.2
9,EQLL,≤ 0.2
10,LLDV,≤ 0.2
11,GYFR,≤ 0.2
12,QKND,≤ 0.2
13,QKNN,0.203
14,QKDT,0.401
15,QKNT,0.639
16,GYDR,≤ 0.2
17,FATT,≤ 0.2
18,GEDG,≤ 0.2
19,RIGT,0.403
20,RCGT,0.462
21,RHGT,0.344
22,RFGT,≤ 0.2
23,RAGF,≤ 0.2
24,RSGT,0.425
25,RIGQ,≤ 0.2

row,Variant,one-hybrid fitness for binding NBS DNA
1,RNGT,≤ 0.2
2,RAGT,0.443
3,RPGT,≤ 0.2
4,RAGG,≤ 0.2
5,CETT,≤ 0.2
6,LWGM,≤ 0.2
7,HAAD,≤ 0.2
8,HAFN,≤ 0.2
9,VLQG,≤ 0.2
10,QKVT,0.44
11,QGVT,≤ 0.2
12,QKKT,0.774
13,QKVG,≤ 0.2
14,QPVT,0.269
15,DKKT,≤ 0.2
16,QCVT,0.428
17,CKVS,≤ 0.2
18,ENAK,≤ 0.2
19,LWKN,≤ 0.2
20,VVCT,≤ 0.2
21,GSCC,≤ 0.2
22,HRFR,≤ 0.2
23,RRNS,0.678
24,RRDP,≤ 0.2
25,RRDD,≤ 0.2

row,Variant,one-hybrid fitness for binding NBS DNA
1,RRNC,0.343
2,RRDS,0.58
3,RRNF,0.281
4,ADSL,≤ 0.2
5,MLMV,≤ 0.2
6,CATV,≤ 0.2
7,SVNP,≤ 0.2
8,VMPY,≤ 0.2
9,MHHD,≤ 0.2
10,QRLP,≤ 0.2
11,QRLH,0.453
12,QRLN,0.308
13,QCLH,≤ 0.2
14,QRLD,≤ 0.2
15,QRLS,0.603
16,LGRE,≤ 0.2
17,ACPI,≤ 0.2
18,REGM,≤ 0.2
19,TASA,≤ 0.2
20,RQPR,≤ 0.2
21,RQQD,≤ 0.2
22,RQSH,≤ 0.2
23,RQDR,≤ 0.2
24,RQSD,≤ 0.2
25,RQQS,0.429

row,Variant,one-hybrid fitness for binding NBS DNA
1,RQWR,0.244
2,RQQP,≤ 0.2
3,RQRR,0.717
4,RQSR,0.474
5,RQNR,0.559
6,RQND,≤ 0.2
7,ARKV,≤ 0.2
8,NQVL,≤ 0.2
9,FWRE,≤ 0.2
10,DFAH,≤ 0.2
11,PFPI,≤ 0.2
12,KFHC,≤ 0.2
13,LPAH,≤ 0.2
14,KTKA,≤ 0.2
15,EELL,≤ 0.2
16,PSMT,≤ 0.2
17,RQGP,≤ 0.2
18,RQHD,≤ 0.2
19,RQHR,0.476
20,RQHH,≤ 0.2
21,RQLR,0.359
22,RQGS,0.408
23,RQQG,≤ 0.2
24,RQGN,≤ 0.2
25,RQQT,0.441

row,Variant,one-hybrid fitness for binding NBS DNA
1,RQYR,0.368
2,RQQK,≤ 0.2
3,RQIR,≤ 0.2
4,CNHR,≤ 0.2
5,SRDF,≤ 0.2
6,GICT,≤ 0.2
7,HHHV,≤ 0.2
8,ISLV,≤ 0.2
9,PQPQ,≤ 0.2
10,SHQT,≤ 0.2
11,RQKG,≤ 0.2
12,RQVR,0.258
13,RQGR,0.447
14,RQKR,0.752
15,RQGD,≤ 0.2
16,RQGH,≤ 0.2
17,RQQH,≤ 0.2
18,RQQN,≤ 0.2
19,RQAP,≤ 0.2
20,RQFR,0.262
21,RQAR,0.427
22,RQQR,0.475
23,IAMG,≤ 0.2
24,HHPA,≤ 0.2
25,HPHL,≤ 0.2

row,Variant,one-hybrid fitness for binding NBS DNA
1,TLMC,≤ 0.2
2,PVFR,≤ 0.2
3,FHGR,≤ 0.2
4,QHHG,≤ 0.2
5,RYFG,≤ 0.2
6,RQYS,0.322
7,RQHP,≤ 0.2
8,RQCN,≤ 0.2
9,RQRS,0.6
10,RQHS,0.468
11,RQHN,≤ 0.2
12,RQCS,0.278
13,RQRN,0.221
14,RQCR,0.394
15,TYVN,≤ 0.2
16,IGSF,≤ 0.2
17,FTRC,≤ 0.2
18,PRTW,≤ 0.2
19,QTHN,0.297
20,QTHH,0.44
21,QSHY,0.201
22,QTHS,0.585
23,QTHP,≤ 0.2
24,QTHY,0.384
25,QTHF,≤ 0.2

row,Variant,one-hybrid fitness for binding NBS DNA
1,QTHD,≤ 0.2
2,YMSF,≤ 0.2
3,HSWC,≤ 0.2
4,ATGK,≤ 0.2
5,YNLW,≤ 0.2
6,DVCT,≤ 0.2
7,DEDT,≤ 0.2
8,PSQV,≤ 0.2
9,DYHC,≤ 0.2
10,RKWK,≤ 0.2
11,AQNL,≤ 0.2
12,RRHK,0.267
13,RRHH,0.525
14,RRHP,≤ 0.2
15,RRHN,0.331
16,RRHS,0.681
17,RRHD,≤ 0.2
18,VSMF,≤ 0.2
19,PDIW,≤ 0.2
20,QRWA,0.432
21,QRMA,0.549
22,QRTA,0.6
23,QITA,≤ 0.2
24,QIWA,≤ 0.2
25,QCMA,0.303

row,Variant,one-hybrid fitness for binding NBS DNA
1,QSWA,≤ 0.2
2,QSTA,0.219
3,QACA,≤ 0.2
4,QHCA,≤ 0.2
5,QRCA,0.609
6,QSMA,≤ 0.2
7,FHAS,≤ 0.2
8,ENIG,≤ 0.2
9,LRKN,≤ 0.2
10,PCWT,≤ 0.2
11,QRSA,0.566
12,QRLA,0.547
13,QRIA,0.436
14,QSLA,≤ 0.2
15,QSSA,≤ 0.2
16,DRRA,≤ 0.2
17,QRRA,0.674
18,QRPA,0.207
19,QWRA,≤ 0.2
20,QPSA,≤ 0.2
21,QCIA,0.25
22,QCLA,0.304
